Screening data: PubChem BioAssay, University of Kansas High Throughput Screening Laboratory
Most compounds without a hit are left out; they make up all but 3.5% or so of the library.
Pf apPOL block: Pf-apPOL inhibitors, biochemical, fluorescence; Recombinant Pf-apPOL, molecular beacon fluorescence, 1.5 h; inhibition, % at 10 µM; 210,000 compounds, 0.25% hits; AID 1794808, 2022
mHTT-CaM PPI inh: mutant huntingtin-calmodulin interaction inhibitors – biochemical, AlphaScreen, primary screen. AID 1671202, 2021. 190,000 compounds, 3.6% hits. AlphaScreen His-mHTT/GST-CaM binding, luminescence. P42858. inhibition, % at 15 µM
Each line names hits and unclear results; the compound was inactive in the other large screens; ! = a repeat was not active. No stated cut-off is given here; in the data, active means inhibition above about 50%; inactive means the rest.

Cc1ccc(Cl)cc1N(C)C(=O)C1CCN(c2cc(=O)n(C)c(=O)n2C)CC1	mHTT-CaM PPI inh 50.3
O=C(Nc1ccc(F)c(F)c1)C1CCc2sc(C(=O)N3CCCC3)cc2C1 (stereo unspecified)	none
Cc1cc(C)c(C)c(S(=O)(=O)NCC(=O)NCC2CCCO2)c1C (stereo unspecified)	none
CCN(CC)Cc1c(O)ccc2c1OC(=Cc1ccc(Br)cc1)C2=O	mHTT-CaM PPI inh 57.5
CC1(C)C2CCC1(C)C(OCC(O)CN1CCN(Cc3ccccc3)CC1)C2 (stereo unspecified)	none
CCCCC[C@H]1CN(Cc2ccc(OC)cc2)C(=O)[C@@H]1CC(=O)NCc1ccccc1	mHTT-CaM PPI inh 54
Cc1nnc(C)c2c(C)n(-c3ccc4ncccc4c3)c(C)c12	none
O=[N+]([O-])c1cc2cccnc2c2ncccc12	mHTT-CaM PPI inh 100 (no result: Pf apPOL block)
O=C(NCc1ccncc1)C1CCCN(c2nnc3c(Cl)cccn23)C1 (stereo unspecified)	none
COC(=O)CNC(=O)N1CC2CCCN2c2ccccc21 (stereo unspecified)	none
CCn1cc(CC(=O)N2CCN(c3ccccc3)CC2)c2cccnc21	none
NC(=O)c1ccc(NC(=O)C2CC(=O)N(CCc3c[nH]c4ccc(Cl)cc34)C2)cc1 (stereo unspecified)	mHTT-CaM PPI inh 100
CCCCCCCCN1C(=O)CCC1=O	none (no result: Pf apPOL block)
CCOc1ccc(-c2csc(-n3nc(C)cc3NC(=O)c3ccccc3[N+](=O)[O-])n2)cc1	none
COc1ccccc1-c1nc(C2CCN(C(=O)c3cc4ccccc4[nH]3)CC2)no1	mHTT-CaM PPI inh 100.2
CCCN1C(=O)Cc2cc(C(=O)N3CCN(c4ccccn4)CC3)ccc21	none
Cc1noc(C2CN(C(=O)Nc3ccc(F)cc3F)CC23CCOCC3)n1 (stereo unspecified)	none
Cc1ccc(-c2csc(Nc3ccc(O)cc3)n2)cc1C	mHTT-CaM PPI inh 86
CCc1nc(-c2ccc(C(=O)N3CCc4ccccc4C3)cc2)cs1	mHTT-CaM PPI inh 60
CC(C)(C)NC(=O)c1cc2nc(-c3ccc([N+](=O)[O-])cc3)cc(C(F)(F)F)n2n1	none
CC1CC(N=Cc2ccc([N+](=O)[O-])s2)CC(C)(C)C1 (stereo unspecified)	none (no result: mHTT-CaM PPI inh)
Cc1cc(OC(=O)C=Cc2ccc3c(c2)OCO3)c([N+](=O)[O-])c(=O)[nH]1	mHTT-CaM PPI inh 77
c1ccc(Cc2c[nH]c3ccccc23)cc1	mHTT-CaM PPI inh 60.6
CCOc1ccc(NC(=O)COc2ccccc2)c([N+](=O)[O-])c1	none
O=C(NCc1cccnc1)C1=C2CCCN2c2ccc(F)cc2S1(=O)=O	none
Cc1ccc(S(=O)(=O)N2CCC(C(=O)N3CCCCCC3)CC2)cc1	none
O=C1CC(c2ccco2)CC2=C1C(c1ccc(Cl)cc1)C1=C(N2)c2ccccc2C1=O (stereo unspecified)	mHTT-CaM PPI inh 64.0
CCN(CC)CC#CC1(O)CCCCC1	none
CCc1ccc(C(=O)N2CC3CN(S(=O)(=O)c4cccc(C)c4)CC(C2)O3)cc1	mHTT-CaM PPI inh 65
Cc1cc(C)cc(N2CCN(C(=O)C3CCCC3)C(C)C2=O)c1 (stereo unspecified)	none
CCN1CCC2(CC1)N=C(c1ccc(C)cc1)CC(c1cccc(OC)c1O)N2 (stereo unspecified)	none
CCCSc1nnc2c(n1)OC(c1cc(OC)c(O)c(OC)c1)Nc1ccccc1-2 (stereo unspecified)	none
COc1ccc(C)cc1S(=O)(=O)n1nnc2cc(Cl)ccc21	mHTT-CaM PPI inh 100
O=C(O)c1ccc(Nc2cc(N3CCOCC3)c3noc4c3c2C(=O)c2ccccc2-4)cc1	mHTT-CaM PPI inh 55.0
CC1CCC(C(=O)NC2CCc3[nH]c4ccc(Br)cc4c3C2)CC1 (stereo unspecified)	mHTT-CaM PPI inh 97
O=[N+]([O-])c1ccc(/C=C/C=Nc2ccccc2O)cc1	mHTT-CaM PPI inh 83
O=C1NN(c2cccc(Br)c2)C(=O)/C1=C/c1ccccc1	none
Cc1ccccc1C(=O)Nc1cccc(N=Cc2cc(Cl)cc([N+](=O)[O-])c2O)c1	none
CNc1ccc([N+](=O)[O-])cc1-n1cc2c(c1-c1ccc(OC)cc1)c(=O)n(C)c(=O)n2C	none
O=C(O)CCCN1C(=O)C(=CC=Cc2ccccc2)SC1=S	none
COc1ccc(NCc2ccc(C)s2)cc1OC	mHTT-CaM PPI inh 70.9
COc1ccc(C(=O)Nc2nnc(C3CC(=O)N(c4ccc(F)cc4)C3)o2)cc1 (stereo unspecified)	none
Cc1cc(C)c(S(=O)(=O)N2CCCC(C)(C(=O)NCc3cccc(F)c3)C2)c(C)c1 (stereo unspecified)	none
O=C(c1cc2ccccc2[nH]1)N1CCC2(C1)NC(=O)N(Cc1ccc(Cl)cc1)C2=O (stereo unspecified)	none
CSCC(O)Cn1[nH]c(=O)ccc1=O (stereo unspecified)	none (no result: mHTT-CaM PPI inh)
COc1cccc(C(=O)N2CCC3(CC2)NC(CC(C)C)C(=O)N3C2CC2)c1 (stereo unspecified)	none
Nc1c(C(=O)NCc2ccccc2Cl)nnn1-c1ccc2c(c1)OCCO2	none
Cc1ccc(Cl)cc1NC(=O)CSc1cccc2cccnc12	none
OC(c1ccccn1)C1CCN(Cc2ccc(F)c(Cl)c2)CC1 (stereo unspecified)	none
CCCn1cc(C2=CCN(C(=O)NCc3ccccc3)CC2)c2cccnc21	none
CCOc1ccccc1C(=O)N1CCC2(CC1)NC(=O)N(Cc1ccc(Cl)cc1)C2=O	mHTT-CaM PPI inh 55.0
CC(C)CN1C(=O)C(CC(=O)N2CCCCC2)Sc2ncccc21 (stereo unspecified)	none
COc1ccc(C(CC(=O)N2CCCC2)c2c[nH]c3ccccc23)cc1 (stereo unspecified)	mHTT-CaM PPI inh 91.2
CCCCC(=O)N1CCC(N2CCC(C(=O)N3CCOCC3)CC2)CC1	none
O=C1/C(=C/N(C(=O)c2ccco2)c2ccc([N+](=O)[O-])cc2)Sc2ccccc21	none
O=C(Oc1ccc2c(c1)OC(=Cc1ccco1)C2=O)c1ccco1	none
Cc1ccccc1-n1[nH]c(C)c(C=Nc2cc([N+](=O)[O-])cc([N+](=O)[O-])c2O)c1=O	mHTT-CaM PPI inh 53.0
Cc1ccc(S(=O)(=O)N2CCN(Cc3noc4ccccc34)CC2)cc1C	none
CCCCc1ccc(C2C(C#N)=C(N)SC(N)=C2C#N)s1	mHTT-CaM PPI inh 55
CCOc1ccc(NC2=CC(=NS(=O)(=O)c3ccc(F)cc3)c3ccccc3C2=O)cc1	mHTT-CaM PPI inh 67
Cc1ccc2cccc(SCc3nc(N)nc(Nc4ccccc4)n3)c2n1	mHTT-CaM PPI inh 61.4
CCCC(=O)N1CCCC1c1nc2cc(-c3ccccc3F)ccc2o1 (stereo unspecified)	none
COc1ccc(C(=O)NC2CC2)cc1OC	none
COCCN1C(=O)C(=O)C(=C(O)c2ccccc2)C1c1ccccc1Cl (stereo unspecified)	none
CCOc1nccnc1NC1CCN(C(=O)Cc2c(C)noc2C)CC1	none
c1ccc(-c2noc(-c3cc(N4CCOCC4)nc4ccccc34)n2)cc1	none
COc1ccc(-n2cc(C(=O)N3CCN(c4ccccc4F)CC3)c3ccccc3c2=O)cc1	none
COc1ccc(N2CCN(c3ncc4c(n3)CCN(Cc3ccccc3C)C4)CC2)cc1	none
CCN1c2cc(C)ccc2-n2cccc2C12CCN(C(=O)NC(C)C(=O)OC)CC2 (stereo unspecified)	mHTT-CaM PPI inh 68
COc1cccc(C(=O)N2CCN(C(=O)c3ccc(-c4ccccc4)cc3)CC2)c1OC	mHTT-CaM PPI inh 52
